Test results reported in PubChem BioAssay (EPA / NIEHS).
Calls of active or inactive are those of the source. The calls were made as follows: active = hit-call score of the fitted dose curve at least 0.9, where 1 is the maximum; inconclusive = response in the unintended direction; inactive = score below 0.9.

The compounds below were run against Androgen Receptor/SRC-1 Co-activator, AR (gene 367) (UniProt P10275) (assay: OT_AR_ARSRC1_0960: Odyssey Thera (OT) 16-hour HEK293T Protein-Complementation Assay for Androgen Receptor/SRC-1 Co-activator (AID 2283353);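 also: actives raise the signal above DMSO so potency reflects increased AR and SRC-1 complex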).
Sequence of Androgen Receptor/SRC-1 Co-activator, AR (gene 367) (P10275 whole entry, looked up, the tested form may be a part): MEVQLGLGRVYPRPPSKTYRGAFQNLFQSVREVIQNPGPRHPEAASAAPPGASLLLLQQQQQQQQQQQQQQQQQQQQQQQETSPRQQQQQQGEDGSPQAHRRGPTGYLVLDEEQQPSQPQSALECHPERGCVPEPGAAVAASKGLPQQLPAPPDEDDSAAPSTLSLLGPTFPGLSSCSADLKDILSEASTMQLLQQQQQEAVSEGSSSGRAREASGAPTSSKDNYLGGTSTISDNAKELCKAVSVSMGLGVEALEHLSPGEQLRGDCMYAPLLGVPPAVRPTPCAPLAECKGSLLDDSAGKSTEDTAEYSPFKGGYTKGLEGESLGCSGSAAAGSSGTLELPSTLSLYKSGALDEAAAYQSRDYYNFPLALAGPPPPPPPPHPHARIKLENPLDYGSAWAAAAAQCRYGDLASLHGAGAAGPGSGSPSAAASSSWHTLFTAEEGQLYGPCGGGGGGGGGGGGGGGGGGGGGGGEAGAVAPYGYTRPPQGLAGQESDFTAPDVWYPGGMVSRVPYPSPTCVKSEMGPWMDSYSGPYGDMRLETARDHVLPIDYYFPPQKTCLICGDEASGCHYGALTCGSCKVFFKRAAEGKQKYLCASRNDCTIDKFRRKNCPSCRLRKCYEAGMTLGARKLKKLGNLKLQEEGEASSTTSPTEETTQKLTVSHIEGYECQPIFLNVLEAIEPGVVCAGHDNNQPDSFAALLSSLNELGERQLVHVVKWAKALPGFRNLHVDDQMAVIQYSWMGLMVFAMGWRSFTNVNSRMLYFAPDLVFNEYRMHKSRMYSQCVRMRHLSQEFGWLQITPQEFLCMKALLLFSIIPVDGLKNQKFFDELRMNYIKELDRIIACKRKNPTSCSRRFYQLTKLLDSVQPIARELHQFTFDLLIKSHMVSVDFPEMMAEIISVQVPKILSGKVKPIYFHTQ
Method in brief: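 Sixteen-hour cell assay: Venus halves fused to AR and SRC-1 in HEK293T report binding. Images at 488/635 nm give an N/C ratio in the 488 nm channel over ≥400 cells, analysed as signal increase over DMSO.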

Structure (SMILES) | outcome | AC50
O=S1(=O)OC(c2cc(Br)c(O)c(Br)c2)(c2cc(Br)c(O)c(Br)c2)c2ccccc21 | inactive | –
O=C(O)COc1cc(Cl)c(Cl)cc1Cl | inactive | –
Cc1cc(Cl)ccc1OCCCC(=O)O | inactive | –
CNC(=O)O/N=C/C(C)(C)S(C)(=O)=O | inactive | –
O=C(N[C@H]1CN2CCC1CC2)c1ccc2c(c1)OCCO2 | inactive | –
O=C(NC(=O)c1c(F)cccc1F)Nc1cc(Cl)c(OC(F)(F)C(F)C(F)(F)F)cc1Cl (stereo not given) | inactive | –
O=S1OC[C@@H]2[C@H](CO1)[C@]1(Cl)C(Cl)=C(Cl)[C@@]2(Cl)C1(Cl)Cl (stereo not given in full) | inactive | –
CC(=Cc1ccccc1)[N+](=O)[O-] | – | 16.7 µM (active)
N#CCC#N | inactive | –
C=CC(Cl)CCl (stereo not given) | inactive | –
CC(C)N(C(=O)CCl)c1ccccc1 | – | 45.7 µM (active)
COCCl | inactive | –
O=C1c2ccccc2C(=O)C1C(=O)C(c1ccccc1)c1ccc(Cl)cc1 (stereo not given) | inactive | –
O=[N+]([O-])c1ccc(Cl)c([N+](=O)[O-])c1 | – | 9.86 µM (active)
O=C(CCl)Nc1ccccc1 | – | 28.2 µM (active)
